High-throughput results from PubChem BioAssay.
MARV entry inh: inhibitors of Marburg virus binding or cell entry; Marburg virus pseudotyped entry inhibition, cell reporter; Potency, µM (top dose mostly 37.8 µM), for the others: at the highest dose activity change, negative = inhibition, usual class: inhibitors; hit rate 1.8% among 300,000; AID 540276; calls by dose curve; tested in HEK293 cells; further: potency means the concentration at half of the fitted maximal effect; on the % scale 0 is the no-effect control and ±100 the full control effect
LASV entry inh: inhibitors of Lassa virus binding or cell entry; Lassa virus pseudotype entry inhibition, cell reporter; Potency, µM (highest dose often 37.9 µM), without a hit: at the highest dose activity change, negative = inhibition, hits mostly inhibitors; hit rate 1.2% among 300,000; calls by dose curve; tested in HEK293 cells; further: potency means the concentration at half of the fitted maximal effect; on the % scale 0 is the no-effect control and ±100 the full control effect; nearly all actives have a fitted effect of over 50% in size
AMA1 RON2 block: disrupts binding of P. falciparum AMA1 to RON2. AlphaScreen AMA1-biotinylated RON2 peptide binding. Potency, µM (highest dose often 58.2 µM), without a hit: at the highest dose activity change, negative = inhibition, hits mostly inhibitors. hit rate 0.2% among 360,000; active means well fitted inhibition curve with a large enough effect; inconclusive means small, poorly fitted or top-dose-only effect; inactive means no such curve, though single readings can be large or run the other way;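 further: potency means the concentration at half of the fitted maximal effect; 0% = vehicle wells and -100% = peptide control; nearly all actives have a fitted effect of over 45% in size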
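AMA1 (3D7) with his tag at 25 nM final met compounds first, then biotinylated RON2 peptide at 25 nM; detection used donor plus acceptor beads, 10 µg/mL apiece, read by AlphaScreen after 30 min at room temperature.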
Cycloheximide cs: counter-screen hit for Shiga toxin inhibitors, cycloheximide. cell reporter, cycloheximide protein synthesis inhibition counterscreen. max response, %. hit rate 12% among 300,000. AID 2314; in the data active means max response mostly above about 13%, no sharp cut-off; inactive means mostly below about 14%; further: read at 38.3 µM for the half of the compounds with a filed dose; 0% is about no effect
Shiga toxin inh: Shiga toxin inhibition. Vero cells, Shiga toxin protein synthesis inhibition reporter. inhibition, % at 38.7 µM. hit rate 9.2% among 290,000; in the data active means inhibition mostly above about 28%, no sharp cut-off; inactive means mostly below about 43%; further: 0% is about no effect
* hit, by the source's call; i = inactive; ? = inconclusive; . = not tested or not shown; + = active, no number; [ ] = remark or other dose. This is one part of a sample in which hits are shown more often than they occur.

SMILES | MARV entry inh | LASV entry inh | AMA1 RON2 block | Cycloheximide cs | Shiga toxin inh
Cc1cccc(C(=O)Oc2ccc(/C=N/NC(=O)c3ccccc3O)cc2)c1 | ? | 15% | 6% | 38* | +
Cc1nc(NC(=O)c2ccc(Cl)cc2)sc1Cc1ccc2c(c1)OCO2 | ? | -17%[46.1 µM] | ? | 8 | 13
Cc1cc(N2CCN(C)CC2)nc2ccc(NC(=S)N3CCCCC3)cc12 | ? | ? | -20% | 20 | 27
CCCN1C(=O)S/C(=C\c2ccc(N3CCOCC3)cc2C)C1=O | 5% | . | . | 34* | 64*
COc1ccc(-n2nc(C)cc2N)cc1 | . | . | -1% | -1 | 10
C=CCn1c(SCC(=O)Nc2sccc2C(N)=O)nc2sc(CC)cc2c1=O | 13µM* | ? | -3% | 6 | 2
Cc1cc(C(=O)N/N=C/c2cccc(OC(=O)c3ccco3)c2)n[nH]1 | ? | 6% | 3% | 46* | 34
COc1ccc(-n2nc(C(=O)NCC(=O)N3CCCCCC3)c3ccccc3c2=O)cc1OC | -3%[46.1 µM] | -15% | 12% | 24* | 15
CCOc1ccccc1NC(=O)c1cc(-c2cc(OC)c(OC)c(OC)c2)nc2ccccc12 | ? | 11µM* | -16% | -4 | 9
CCOC(Cn1cc(C)c(=O)[nH]c1=O)OCC | ? | -5% | 8% | -1 | -7
C#CCN1C(=O)S/C(=C\c2ccc(N3CCOCC3)cc2C)C1=O | ? | 11% | 2% | 24* | 70*
CCN1c2ccccc2N(C)C1(C)c1ccccc1 (stereo not given) | ? | ? | 32µM* | -3 | -12
C=CCOc1c(Cl)cc(CNc2ccc(C)c(Cl)c2)cc1OC | -4% | . | . | -3 | -10
C[C@H]1[C@@H]2O[C@H]2CCO[C@H]1c1cccc(Br)c1 | -16%[14.2 µM] | . | . | . | .
CC(C)Oc1ccc(C(=O)NC2CCS(=O)(=O)C2)cc1 (stereo not given) | 11% | ? | 10% | 6 | 15
Cc1ccc(C)c(OCC(O)CN2CCC(CN3C(=O)c4cccc5cccc(c45)C3=O)CC2)c1 (stereo not given) | ? | ? | -8% | -1 | -5
CCOc1ccc(NC(=O)c2cnccn2)cc1 | ? | ? | 13% | 18* | 18*
COc1ccc(S(=O)(=O)N2CCC[C@@H]2C(=O)N2CCC[C@H]2C(=O)NCc2ccncc2)cc1C | . | . | -19% | . | .
CCCCn1nnc(NC(=S)NC(=O)c2cccs2)n1 | ? | 20% | 26% | 28* | 115*
CN1CCN(c2ccc(C(CC(N)=O)NC(=O)Cc3cccc4ccccc34)cc2[N+](=O)[O-])CC1 (stereo not given) | . | . | -8% | -1 | 5
C=CCc1ccc(OCCCCN2CCC(C)CC2)c(OC)c1 | 15µM* | ? | -12% | -1 | -2
C#CCn1c2ccccc2c(=O)n1CCOc1ccccc1OC | . | . | 0% | . | .
COCCCNC(=S)N(Cc1cccnc1)Cc1ccc(OC)c(OC)c1 | ? | 2% | -8% | -3 | -5
COc1ccc(-c2csc(NC(=O)C3CCN(c4ncnc5sc(C)c(C)c45)CC3)n2)cc1OC | 4µM* | 2µM* | -12% | . | .
COc1cccc(NC(=O)C(=O)NCC(c2ccc3c(c2)OCO3)N2CCOCC2)c1 (stereo not given) | . | 20%[46.1 µM] | . | . | .
SMILES | MARV entry inh | LASV entry inh | AMA1 RON2 block | Cycloheximide cs | Shiga toxin inh
Cc1ccc(C2C(C(=O)c3cc4ccccc4o3)=C(O)C(=O)N2c2cc(C)on2)cc1 (stereo not given) | 0%[46.1 µM] | -6% | 8% | 2 | -1
CCN(c1ccccc1)S(=O)(=O)c1ccc(C(=O)Nc2ccccn2)cc1 | 2% | ? | 3% | . | .
Cc1cc(N2CCOCC2)nc2ccc(NC(=O)CCC(=O)N3CCCC(C)C3)cc12 (stereo not given) | 22% | 1% | 14% | 54* | 92
O=C(Nc1ncccc1O)c1cc2ccccc2o1 | ? | 1.3µM* | 75% | . | .
CCOC(=O)c1nn(-c2c(C)n(C)n(-c3ccccc3)c2=O)cc1O | 0% | -2% | 12% | -4 | -17
COc1ccccc1NC(=O)c1cc2c(C)nn(-c3ccccc3)c2s1 | ? | -19%[46.1 µM] | . | . | .
c1ccc2c(c1)COc1c3cc4c(cc3nn1-2)OCO4 | . | . | -16% | . | .
CCOc1ccc(/C(O)=C2/C(=O)C(=O)N(CCOCCO)C2c2ccccc2)cc1 (stereo not given) | -4% | 10% | -10% | 18* | 21
Cc1nc(-c2ccc(Cl)cc2)sc1C1(C)CC(c2cccnc2)=NO1 (stereo not given) | . | . | -11% | 112* | 80*
CC(=O)c1ccc(CCCCc2ccc(C(C)=O)cc2)cc1 | 0%[46.1 µM] | -23%[46.1 µM] | -6% | . | .
[N-]=[N+]=NC[C@H](c1ccccc1)N1CCN(Cc2ccccc2)CCC1=O | . | . | -13% | -1 | -5
CCCOC(=O)c1cccc(NC(=O)C(C)(C)C)c1 | 30% | ? | 9% | 18* | 32*
COc1ccc(N2CCN(C(=O)c3ccc(NS(=O)(=O)c4cccs4)cc3)CC2)cc1 | 20%[46.1 µM] | ? | -8% | 27* | 63*
Cc1cnc(C(=O)Nc2nccs2)cn1 | 20% | ? | 18% | 64* | 108*
O=C(Nc1cccc(Cl)c1)Nc1cccc(C(=O)O)c1 | ? | ? | -6% | 35* | 76*
COc1ccc(NC(=O)Nc2ccc(C)cc2OC(F)F)cc1OC | -2% | -24% | -11% | 1 | 21
O=C(OCC(=O)N1CCOCC1)c1ccc(Cl)cc1[N+](=O)[O-] | 4%[46.1 µM] | ? | 11% | 24* | 47*
CCCNC(=O)COC(=O)c1ccccc1OCC(=O)Nc1ccc(Br)cc1 | ? | ? | 0% | -5 | -8
FC(F)(F)c1ccccc1NC(=S)NN=C1CCCCCC1 | -20%[46.1 µM] | -28%[46.1 µM] | 16% | 33* | 32
COc1ccccc1C(=O)Nc1ccnn1C1CCN(C(=O)C2CCOC2)CC1 (stereo not given) | . | . | -5% | 13* | 32
Cc1cc(/C=C2/SC(=O)NC2=O)c(C)n1-c1ccc(N2CCOCC2)cc1 | ? | ? | -1% | 8 | 24
CC1CN(C2CCN(C(=O)COc3ccc(Cl)cc3)CC2)CC(C)O1 (stereo not given) | 16%[46.1 µM] | 10% | -16% | -3 | 6
CC(NC(=O)c1ccc(C(=O)c2ccccc2)cc1)c1ccc(S(N)(=O)=O)cc1 (stereo not given) | -15%[46.1 µM] | -15% | 2% | . | .
COC(=O)c1cccc(COC(=O)CNC(=O)c2ccco2)c1 | 3% | 9% | -1% | -3 | -13
CCc1ccccc1NC(=O)c1cnc(N2CCCCC2)c2ccccc12 | . | -6%[46.1 µM] | . | . | .
CN(C(=O)c1cccc(NC(=O)C2CCN(C(=O)OC(C)(C)C)CC2)c1)C1CCCCC1 | . | . | 2% | . | .
